Screening results (PubChem)
CSC inhib: blocks cancer stem cells; 300,000 tested, 1.1% active; inhibition, % at 7.5 µM; cancer stem cell-like cells viability, luminescence; in the data active = inhibition above about 75%; inconclusive = no clear call, values can overlap the other calls; tested in HMLE shEcad cells
MPTP inh: permeability transition pore inhibition; inhibition, % at 10 µM; AID 602449; isolated mouse mitochondria, Ca2+ swelling absorbance, 30 min; 360,000 tested, 1.4% active;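 active = inhibition of 50% or more, scaled per plate between neutral and stimulator controls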
Beta cell apopt: blocks beta cell apoptosis; INS-1E cytokine-induced death, ATP luminescence, 48 h; percent of positive-control rescue, neutral wells zero; protection from apoptosis, % (no concentration beside the values); 300,000 tested, 0.8% active;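 active = Every replicate reaches about 75%, or at least half do and their mean reaches it too, limit read from the data; inconclusive = At least half of replicates reach the limit but their mean does not; inactive = Under half of replicates reach the limit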;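 note: higher means more ATP so stronger rescue from cytokine killing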
Mdm2-MdmX inh: inhibitors of human Mdm2/MdmX interaction | SaOS-2 split-luciferase Mdm2/MdmX complementation, luminescence | inhibition, % at 8 µM | 330,000 tested, 3% active | AID 485346;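 active = inhibition of at least 50% at 8 µM in the primary screen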
Calb FLC: C. albicans growth modulation with fluconazole. C. albicans CaCi-2 (fluconazole-resistant clinical isolate) + fluconazole, Alamar Blue growth, 48 h. growth inhibition, % (test concentration not listed). 300,000 tested, 0.57% active;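 active = growth inhibition above about 58% in most replicates, limit read from the data, passing the limit was not always enough; inconclusive = exactly half the replicates above a set limit; inactive = most replicates below a set limit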;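 note: all wells also contain fluconazole at 8 µg/ml as a sub-toxic cotreatment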
Rh123 counter: mitochondrial membrane potential, counter-screen | 5,000 tested, 78% active | isolated mitochondria, Rhodamine 123 fluorescence | inhibition, % at 10 µM | AID 624504 | shares compounds with MPTP inh; in the data active = inhibition above about 22%
MPTP swell DR: MPTP inhibition, dose response swelling confirmation. 780 tested, 58% active. IC50, µM. isolated mitochondria swelling, absorbance. AID 651561. shares compounds with MPTP inh; in the data active = IC50 below about 20 µM
MPTP cs DR: active in counter-screen for permeability transition pore inhibitors. IC50, µM. AID 651564. shares compounds with MPTP inh. isolated mitochondria counterscreen, fluorescence read-out. 780 tested, 49% active; in the data active = IC50 below about 80 µM
Of the large screens only hits and unclear results are named; the others gave an inactive call (follow-up assays come after a bar, where shown); ! = not confirmed by another sample. This is a sample that favours compounds with a hit; in the whole collection about 4.8% have one here.

CC(C)CC(N)c1csc(NC(=O)Nc2ccccc2C(C)(C)C)n1 (stereo not given)	none (no result: CSC inhib, Beta cell apopt, Mdm2-MdmX inh, Calb FLC)
COc1ccc(OC)c(Nc2cc(C)c3ccccc3n2)c1	none (no result: Beta cell apopt)
Cc1cc(NC(=O)COC(=O)c2ccccc2NCCO)no1	none (no result: Calb FLC)
CCC(C)NC(=O)C1CCN(S(=O)(=O)c2cc([N+](=O)[O-])ccc2Cl)CC1 (stereo not given)	none
COc1ccc(F)cc1CSc1nnnn1-c1ccc(O)cc1	none (no result: Beta cell apopt)
CSCC[C@H](NC(=O)c1ccc(Cl)c([N+](=O)[O-])c1)c1nc2ccccc2[nH]1	MPTP inh 58.7 | Rh123 counter 83.0
COc1cccc(/C=N/n2c(N)c(S(=O)(=O)c3cccs3)c3nc4ccccc4nc32)c1	Calb FLC inconclusive
Cc1cc(N2CCN(c3nc4ccccc4s3)CC2)n2ncnc2n1	MPTP inh 82.1, Beta cell apopt 87.4 | Rh123 counter 72.8
COc1ccccc1Nc1c2c(nc3ccc(N)cc13)CCCC2	none
COc1cc2c(cc1NC(=S)Nc1cccc3ccccc13)oc1ccccc12	none
FC(F)(F)C1=Nc2cccc3cccc(c23)N1	MPTP inh 103 (no result: CSC inhib, Beta cell apopt, Calb FLC) | Rh123 counter 71
CCC(C)c1ccccc1NC(=S)NC(=O)c1ccco1 (stereo not given)	none
O=C(Nc1ccc(Cl)c(Cl)c1)c1ccccc1	none (no result: Calb FLC)
CCOC(=O)C1CCN(C(=O)c2cc(COc3ccc(F)cc3F)on2)CC1	none (no result: Beta cell apopt)
Cc1ccccc1S(=O)(=O)N(C)C[C@H]1OCc2cn(nn2)CCCC(=O)N([C@H](C)CO)C[C@@H]1C	none (no result: CSC inhib, Beta cell apopt, Mdm2-MdmX inh, Calb FLC)
CC(C)Cc1ccc(C(C)C(=O)Nc2ccccc2O)cc1 (stereo not given)	MPTP inh 90 | Rh123 counter 95
COc1ccc(CCNc2ncnc3c2oc2ccccc23)cc1OC	MPTP inh 97.1, Beta cell apopt 107.4 | Rh123 counter 99.1
CCCNC(=O)C1(C)CCCN(C(=O)COc2ccc(C(C)(C)C)cc2)C1 (stereo not given)	none (no result: CSC inhib, Beta cell apopt, Mdm2-MdmX inh, Calb FLC)
CCCCCCCCCCCCCCCC(O)C(N)CO (stereo not given)	MPTP inh 80 (no result: Beta cell apopt, Calb FLC) | Rh123 counter inactive
Nc1nc2ccccc2cc1C(=O)NCCCCc1ccccc1	MPTP inh 94 (no result: CSC inhib, Beta cell apopt, Mdm2-MdmX inh, Calb FLC) | Rh123 counter 104
CCCN1C(=O)/C(=C/c2ccc(C)o2)SC1=Nc1ccc(OC)cc1	MPTP inh 64 | Rh123 counter inactive | MPTP swell DR inactive | MPTP cs DR inactive
Cc1ccc(-c2noc(CCC(=O)NCCCN3CCN(c4cccc(Cl)c4)CC3)n2)cc1	MPTP inh 94 | Rh123 counter inactive
Cc1cccc(C)c1OCC(O)CN1CCC(CN2C(=O)c3cccc4cccc(c34)C2=O)CC1 (stereo not given)	MPTP inh 62 | Rh123 counter inactive
Cc1cccc2sc(N(CCCN(C)C)C(=O)c3ccc(C(=O)c4ccccc4)cc3)nc12	MPTP inh 84.3 | Rh123 counter inactive | MPTP swell DR 11.3 | MPTP cs DR 64.3
CCN1/C(=C/c2ccc3cc(C)cc(C)c3[n+]2CC)Sc2cc(C)ccc21	MPTP inh 87 (no result: CSC inhib, Beta cell apopt, Mdm2-MdmX inh, Calb FLC) | Rh123 counter 97
COc1ccc(C(=O)NC(Cc2c[nH]c3ccccc23)C(=O)O)cc1 (stereo not given)	none
Cc1ccc(N(C)C(=O)c2ccc3c(Cl)c4c(nc3c2)CCC4)cc1C	none (no result: CSC inhib)
Cc1ccc(S(=O)(=O)/N=C(/Nc2ccc([N+](=O)[O-])cc2[N+](=O)[O-])c2ccccc2)cc1	MPTP inh 86 (no result: Calb FLC) | Rh123 counter 92
C=C(C)COc1ccc2c(C)c(CC(=O)OC)c(=O)oc2c1C	MPTP inh 75 (no result: Calb FLC) | Rh123 counter 59
S=C(NCCC(c1ccccc1)c1ccccc1)Nc1ccc(Cl)cc1	MPTP inh 93 | Rh123 counter 75
O=C(Nc1ccccc1N1CCOCC1)c1ccc(Cl)c(S(=O)(=O)N2CCCC2)c1	none (no result: CSC inhib, Calb FLC)
CCCCOc1ccc(CSCCN=C(N)N)cc1	MPTP inh 72.5 (no result: CSC inhib, Beta cell apopt) | Rh123 counter inactive | MPTP swell DR 4.35 | MPTP cs DR 24.3
CSc1ccccc1NC(=O)Nc1cccc(Cl)c1	MPTP inh 62 (no result: CSC inhib, Beta cell apopt) | Rh123 counter 85
COc1ccc(CNC(=O)C2(C)Cc3c(-c4cccc(NC(C)=O)c4)ccnc3O2)cc1OC (stereo not given)	none (no result: CSC inhib, Beta cell apopt, Mdm2-MdmX inh, Calb FLC)
CCOC(=O)[C@@H]1[C@H]2COc3ccccc3[C@@H]2N2C(=O)N(c3cccc(Cl)c3)C(=O)[C@@]12C	MPTP inh 88.2 | Rh123 counter 100.2
